We go through 40 compounds from PubChem BioAssay (Tox21).

Where “and” joins values, the source holds several entries; their conditions need not be identical. Equal values may be shown once. Results filed as inconclusive are left out. Where a call stands in place of a potency, no number is given. Calls of active or inactive are those of the source. Calls follow the shape of the dose curve; as a rule, active = well fitted cell-killing curve with a large enough effect in the repeat runs; inconclusive = weak or mixed curves; inactive = no such curve, though single readings can be large or run the other way.
Potency is read from the fitted curve at half-maximal effect.

The nature of this assay: qHTS assay to identify small molecule antagonists of the androgen receptor (AR) signaling pathway - cell viability counter screen (AID 743033; also: nearly all actives have a fitted effect of over 45% in size). As to conditions: AR-bla HEK293 viability, CellTiter-Glo luminescence, 16 h; series mostly up to 58.5 µM. The text has this: National Center for Advancing Translational Sciences [NCATS]
NIH Chemical Genomics Center [NCGC]
U.S. Environmental Protection Agency [EPA]
National Institutes of Environmental Health Sciences [NIEHS]
National Toxicology Program [NTP]
U.S. Food and Drug Administration [FDA]
Androgen receptor (AR), a nuclear hormone receptor, plays a critical role in AR-dependent prostate cancer and other androgen related diseases. Endocrine disrupting chemicals (EDCs) and their interactions with steroid hormone receptors like AR may cause disruption of normal endocrine function as well as interfere with metabolic homeostasis, reproduction, developmental and behavioral functions. To identify the compounds that inhibit AR signaling, GeneBLAzer AR-UAS-bla-GripTite cell line (Invitrogen, Carlsbad, CA, USA) containing a beta-lactamase reporter gene under control of an Upstream Activator Sequence (UAS) stably integrated into HEK293 cells was used to screen the Tox21 10K compound library. The cytotoxicity of the Tox21 compound library against the AR-bla cell line was tested in parallel by measuring the cell viability using CellTiter-Glo assay in the same wells.
Tox21 Assay Protocol Summary:
AR-bla cells were dispensed at 2,000 cells/5 uL of assay medium per well into black wall/clear-bottom 1536-well plates using a Multidrop Combi (ThermoFisher Scientific, Waltham, MA) dispenser. After the assay plates were incubated at a 37C and 5% CO2 for 4 hr, 23 nL of compounds dissolved in DMSO, positive controls or DMSO only was transferred to the assay plate by a Pintool station (Kalypsys, San Diego, CA), followed by addition of 1 uL of agonist (R1881) in culture medium using a Bioraptr Flying Reagent Dispenser (FRD) workstation (Beckman Coulter, Indianapolis, IN, USA). The plates were incubated at a 37C and 5% CO2 for 16 h. After 1 uL of LiveBLAzerTM B/G FRET substrate was added using a Bioraptr FRD, the plates were incubated at room temperature for 2 h and fluorescence intensity was measured by an Envision plate reader (PerkinElmer, Shelton, CT). For cell viability readout that measures cytotoxicity, 4 ul/well of CellTiter-Glo reagent was added into the assay plates using a Bioraptr FRD. After 30 min incubation at room temperature, the luminescence intensity in the plates was measured using a ViewLux (PerkinElmer) plate reader.
Background: In qHTS, concentration-response curves come from the screen itself.
Turning to `Clc1ccc(COC(Cn2ccnc2)c2ccc(Cl)cc2Cl)cc1` (stereo not given), the Potency was 40.7 µM (active) and 38.7 µM (active).
With `ClC1=C(Cl)[C@]2(Cl)[C@H]3[C@H]([C@H]4C=C[C@H]3C4)[C@@]1(Cl)C2(Cl)Cl`, the Potency result was “inactive”.
As to `O=C(NC(=O)c1c(F)cccc1F)Nc1cc(Cl)c(OC(F)(F)C(F)F)c(Cl)c1`, the Potency result was “inactive”.
For `CN(C)C(=S)S`, the Potency was 15.8 µM (active) and 1.54 µM (active) and 9.77 µM (active).
As for `CC1CCC(C(C)C)C(OC(=O)c2ccccc2N)C1` (stereo not given), the entry is “inactive”.
For `Cn1cc(C2=C(c3cn(C4CCN(Cc5ccccn5)CC4)c4ccccc34)C(=O)NC2=O)c2ccccc21`, the Potency result was “inactive”.
On to `CC(=O)OC1(c2ccccc2)CCN(CCc2ccccc2)CC1`, for which the Potency result is “inactive”.
Take `[Hg+2].[I-].[I-]`: the Potency is 21.9 µM (active).
As for `S=C(SSC(=S)N1CCCCC1)N1CCCCC1`, the figure is 6.01 µM (active); as for `CCCOCC(=Nc1ccc(Cl)cc1C(F)(F)F)n1ccnc1`, 12.3 µM (active).
As for `CCCN(CCC)CCc1c[nH]c2ccccc12`, the entry is “inactive”.
In the case of `CC(C)(O)c1cnn2c(-c3ccc(F)c(-c4c(F)cccc4C#N)c3)cnc2n1`, the Potency result is “inactive”.
As for `CCN`, the entry is “inactive”.
As for `ClC1=C(Cl)C2(Cl)C3C(Cl)C(Cl)CC3C1(Cl)C2(Cl)Cl` (stereo not given), the Potency is 49 µM (active).
`CC(=O)[O-].CC(=O)[O-].O.O.[Cd+2]`: the Potency is 24.2 µM (active).
In the case of `CC(C)CC(C)N` (stereo not given), the Potency result is “inactive”.
`O=C(CCl)C(Cl)Cl`: the Potency is 6.22 µM (active).
For `Cc1cc(C)cc(OP(=O)(Oc2cc(C)cc(C)c2)Oc2cc(C)cc(C)c2)c1`, the Potency result is “inactive”.
With `CS(=O)(=O)c1ccc(C(=O)C2C(=O)CCCC2=O)c([N+](=O)[O-])c1`, the Potency entry is “inactive”.
As to `BrC(Br)Br`, the Potency entry is “inactive”.
Take `C[C@H]1O[C@@H](O[C@H]2[C@@H](O)C[C@H](O[C@H]3[C@@H](O)C[C@H](O[C@H]4CC[C@@]5(C)[C@H](CC[C@@H]6[C@@H]5CC[C@]5(C)[C@@H](C7=CC(=O)OC7)CC[C@]65O)C4)O[C@@H]3C)O[C@@H]2C)C[C@H](O)[C@@H]1O`: the Potency was 95.2 nM (active) and 22 nM (active).
Consider `CCCCCCCCCC[N+](C)(C)CCCCCCCCCC`, for which the Potency is 16.9 µM (active) and 19.5 µM (active).
As for `Oc1cc(Cl)c(Cl)c(Cl)c1`, the Potency was 32.9 µM (active).
With `O=C(CBr)c1ccc(O)cc1`, the Potency result is “inactive”.
Regarding `Cc1cc(C)c(C2=C(OC(=O)CC(C)(C)C)C3(CCCC3)OC2=O)c(C)c1`, the Potency entry was “inactive”.
As for `FC(F)(F)c1cccc(C2=CCN(CCc3ccc4ccccc4c3)CC2)c1`, the Potency result is “inactive”.
Consider `CC(=O)[O-].CC(=O)[O-].[Hg+2]`, for which the Potency is 11 µM (active).
Turning to `O=[N+]([O-])c1cc([N+](=O)[O-])c2ccccc2c1`, the Potency result is “inactive”.
As for `CC(C)OS(C)(=O)=O`, the Potency entry was “inactive”.
The same measure for `Clc1ccc(-c2ccc(Cl)c(Cl)c2Cl)c(Cl)c1Cl`: “inactive”; for `FC(Cl)(Cl)Cl`: “inactive”; for `CCOCn1c(-c2ccc(Cl)cc2)c(C#N)c(Br)c1C(F)(F)F`: 0.871 µM (active).
Turning to `Cc1cc(N=Nc2ccccc2C)ccc1N`, the Potency result is “inactive”.
As to `Nc1ccc(Sc2ccc(N)cc2)cc1`, the Potency result is “inactive”.
Regarding `C[C@]12CC[C@@H]3c4ccc(OC(=O)N(CCCl)CCCl)cc4CC[C@H]3[C@@H]1CC[C@@H]2O`, the Potency result was “inactive”.
On to `C[C@H]1CC[C@@H]2[C@@H](C)[C@H]3[C@H](C[C@H]4[C@@H]5CC=C6CC(O[C@@H]7O[C@H](CO)[C@H](O)[C@H](O[C@@H]8O[C@H](CO)[C@@H](O)[C@H](O)[C@H]8O)[C@H]7O[C@H]7O[C@@H](C)[C@H](O)[C@@H](O)[C@H]7O)CC[C@]6(C)[C@H]5CC[C@]34C)N2C1` (stereo not given in full), for which the Potency entry was “inactive”.
As to `CC(C)CC(C)Nc1ccc(Nc2ccccc2)cc1` (stereo not given), the Potency was 21.5 µM (active).
Turning to `CC(C)[C@H](C(=O)OC(C#N)c1cccc(Oc2ccccc2)c1)c1ccc(OC(F)F)cc1` (stereo not given in full), the Potency result was “inactive”.
Turning to `[Cd+2].[Cl-].[Cl-]`, the Potency is 24.8 µM (active).
`CCOC(=O)OC1=C(c2cc(C)ccc2C)C(=O)NC12CCC(OC)CC2` (stereo not given): the Potency result was “inactive”.
